The source of these data is PubChem BioAssay (Tox21).

Values joined by “and” are separate entries in the source; they are usually repeats but may differ in a detail not shown here. Identical values can stand only once. Results filed as inconclusive are left out. The source holds several records for some structures; these can differ, active in one and inactive in another. Active and inactive are the calls of the source. Unless noted, the call rests on the fitted dose curve; in most records, active means well fitted curve in the direction sought with a large enough effect in the repeat runs; inconclusive means weak or mixed curves; inactive means no such curve, though single readings can be large; an effect the other way counts as inactive or inconclusive.

Assay [1] in a line: qHTS assay to test for compound auto fluorescence at 535 nm (green) in HEK293 cells (AID 720680).
Assay [2] in a line: qHTS assay to test for compound auto fluorescence at 460 nm (blue) in HEK293 cell free culture (AID 720681). Summed up: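 Test compounds were pinned into cell-free culture medium (DMEM with 10% FBS) and fluorescence was read directly at Ex/Em 405/460 nm. Signals were expressed as fluorescence equivalents of triamterene, with DMSO vehicle as control.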
The nature of assay [3]: qHTS assay to test for compound auto fluorescence at 535 nm (green) in HEK293 cell free culture (AID 720682). Summed up: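 Steps: dispense DMEM/10% FBS into empty wells; pin in compound or DMSO; measure fluorescence at 485/535 nm. Values are fluorescein equivalents.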
The nature of assay [4]: qHTS assay to test for compound auto fluorescence at 590 nm (red) in HEK293 cell free culture (AID 720683). The procedure, abridged:
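Tox21 10K library compounds were pinned into cell-free DMEM with 10% FBS and fluorescence was read at excitation 540 nm. Activity is expressed as Rose Bengal sodium equivalency.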

A short description of assay [5]: qHTS assay to test for compound auto fluorescence at 590 nm (red) in HepG2 cell free culture (AID 720684). Summed up:
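Readout: intrinsic compound fluorescence at 590 nm emission after 540 nm excitation, scaled to Rose Bengal sodium. Matrix was cell-free MEM with 10% FBS; DMSO vehicle wells served as control.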

Assay [6] can be described thus: qHTS assay to test for compound auto fluorescence at 460 nm (blue) in HepG2 cell free culture (AID 720685). Summed up: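 Cell-free plates of MEM plus 10% FBS received 23 nL compound or DMSO vehicle; blue-channel (405/460 nm) intensity scored against triamterene as reference fluorophore.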
Assay [7] can be described thus: qHTS assay to test for compound auto fluorescence at 535 nm (green) in HepG2 cell free culture (AID 720686).
The nature of assay [8]: qHTS assay to test for compound auto fluorescence at 460 nm (blue) in HepG2 cells (AID 720687). Summed up:
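Cells (2,000/well in MEM with 10% FBS) attached overnight at 37 C, then were exposed to compound or DMSO for 1 hr at 37 C, 5% CO2. Fluorescence read at Ex/Em 405/460 nm, expressed as triamterene-equivalent signal.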

Assay [9] addresses Glucocorticoid receptor (Homo sapiens) (UniProt P04150). As to the kind of experiment: qHTS assay to identify small molecule agonists of the glucocorticoid receptor (GR) signaling pathway (AID 720691; active means well fitted activation curve with a large enough effect in the signal ratio in the repeat runs, not every such curve was filed as active; the % refers to the signal ratio). The procedure, abridged: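 Compounds in DMSO, alongside positive controls, were added to GR-bla HeLa reporter cells and incubated 18 h at 37 C; GRE-driven beta-lactamase was detected by fluorescence after 2 h with FRET substrate at room temperature.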

Assay [10] shares this target. As to the kind of experiment: qHTS assay to identify small molecule antagonists of the glucocorticoid receptor (GR) signaling pathway (AID 720692; active means well fitted inhibition curve with a large enough effect in the signal ratio in the repeat runs, not every such curve was filed as active; the % refers to the signal ratio). Summed up:
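In a 1536-well cell format, compounds were added 4 h after seeding GR-bla HeLa cells, together with dexamethasone at 5 nM final; reporter activity was measured by FRET-substrate fluorescence following 18 h at 37 C.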

Assay [11] can be described thus: qHTS assay to identify small molecule antagonists of the glucocorticoid receptor (GR) signaling pathway - cell viability counter screen (AID 720693). Further: nearly all actives have a fitted effect of over 55% in size.
The nature of assay [12]: qHTS assay for identifying genotoxic compounds that show differential cytotoxicity against isogenic chicken DT40 cell lines with known DNA damage response pathways - wild type cell line (AID 743012). Further: nearly all actives have a fitted effect of over 60% in size. Further: potency means the concentration at half of the fitted maximal effect. Summed up:
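Viability of DNA repair-proficient chicken DT40 cells was assessed by CellTiter-Glo luminescence following 40 h compound exposure at 37 C/5% CO2.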

A short description of assay [13]: qHTS assay for identifying genotoxic compounds that show differential cytotoxicity against isogenic chicken DT40 cell lines with known DNA damage response pathways - Rev3 mutant cell line (AID 743014). Further: nearly all actives have a fitted effect of over 55% in size. Further: potency means the concentration at half of the fitted maximal effect.
Assay [14] in a line: qHTS assay for identifying genotoxic compounds that show differential cytotoxicity against isogenic chicken DT40 cell lines with known DNA damage response pathways - Rad54/Ku70 mutant cell line (AID 743015). Further: nearly all actives have a fitted effect of over 60% in size. Further: potency means the concentration at half of the fitted maximal effect.
A short description of assay [15]: qHTS assay to identify small molecule antagonists of the androgen receptor (AR) signaling pathway - cell viability counter screen (AID 743033; further: nearly all actives have a fitted effect of over 45% in size).
The nature of assay [16]: qHTS assay to identify small molecule antagonists of the androgen receptor (AR) signaling pathway using the MDA cell line - cell viability counter screen (AID 743041; further: nearly all actives have a fitted effect of over 45% in size). Summed up:
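qHTS viability read-out; MDA-kb2 AR-luc; R1881-stimulated; 16 h exposure at 37C, 0% CO2; CellTiter-Fluor, 30 min; fluorescence intensity.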

Assay [17] has as its target Androgen receptor (Homo sapiens) (UniProt P10275). Description: qHTS assay to identify small molecule antagonists of the androgen receptor (AR) signaling pathway (AID 743035; active means well fitted inhibition curve with a large enough effect in the signal ratio in the repeat runs, not every such curve was filed as active; the % refers to the signal ratio). The procedure, abridged:
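Reporter HEK293 cells were exposed to compounds and R1881 overnight (16 h, 37C); beta-lactamase activity was then quantified by FRET fluorescence.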

Assay [18] has the same target. Description: qHTS assay to identify small molecule agonists of the androgen receptor (AR) signaling pathway (AID 743036; active means well fitted activation curve with a large enough effect in the signal ratio in the repeat runs, with a control signal flat, not every such curve was filed as active; the % refers to the signal ratio). Summed up: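 Reporter line: GeneBLAzer AR-UAS-bla-GripTite (HEK293). Steps: plate cells, 4 h rest, add compounds, 16 h at 37C, add LiveBLAzer B/G substrate, 2 h at RT, read fluorescence.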
Assay [19] shares this target. As to the kind of experiment: qHTS assay to identify small molecule agonists of the androgen receptor (AR) signaling pathway using the MDA cell line (AID 743040; further: nearly all actives have a fitted effect of over 20% in size). Summed up:
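Agonist activity is measured as luciferase luminescence in human MDA-kb2 cells whose MMTV reporter responds to both AR and GR. Compounds in DMSO incubate 16 h at 37C, 0% CO2, and ONE-Glo is read after 30 min.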

The target is the same in assay [20]. Description: qHTS assay to identify small molecule antagonists of the androgen receptor (AR) signaling pathway using the MDA cell line (AID 743042; further: nearly all actives have a fitted effect of over 55% in size). Summed up: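 MDA-kb2 cells (human breast carcinoma, stably carrying an MMTV-luciferase reporter responsive to AR and GR) were plated at 3,000 cells/well and preincubated 5 hr at 37C, then given compound plus R1881 agonist for 16 h. ONE-Glo luminescence was read.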

Sequence of Androgen receptor (Homo sapiens) (P10275 whole entry, looked up): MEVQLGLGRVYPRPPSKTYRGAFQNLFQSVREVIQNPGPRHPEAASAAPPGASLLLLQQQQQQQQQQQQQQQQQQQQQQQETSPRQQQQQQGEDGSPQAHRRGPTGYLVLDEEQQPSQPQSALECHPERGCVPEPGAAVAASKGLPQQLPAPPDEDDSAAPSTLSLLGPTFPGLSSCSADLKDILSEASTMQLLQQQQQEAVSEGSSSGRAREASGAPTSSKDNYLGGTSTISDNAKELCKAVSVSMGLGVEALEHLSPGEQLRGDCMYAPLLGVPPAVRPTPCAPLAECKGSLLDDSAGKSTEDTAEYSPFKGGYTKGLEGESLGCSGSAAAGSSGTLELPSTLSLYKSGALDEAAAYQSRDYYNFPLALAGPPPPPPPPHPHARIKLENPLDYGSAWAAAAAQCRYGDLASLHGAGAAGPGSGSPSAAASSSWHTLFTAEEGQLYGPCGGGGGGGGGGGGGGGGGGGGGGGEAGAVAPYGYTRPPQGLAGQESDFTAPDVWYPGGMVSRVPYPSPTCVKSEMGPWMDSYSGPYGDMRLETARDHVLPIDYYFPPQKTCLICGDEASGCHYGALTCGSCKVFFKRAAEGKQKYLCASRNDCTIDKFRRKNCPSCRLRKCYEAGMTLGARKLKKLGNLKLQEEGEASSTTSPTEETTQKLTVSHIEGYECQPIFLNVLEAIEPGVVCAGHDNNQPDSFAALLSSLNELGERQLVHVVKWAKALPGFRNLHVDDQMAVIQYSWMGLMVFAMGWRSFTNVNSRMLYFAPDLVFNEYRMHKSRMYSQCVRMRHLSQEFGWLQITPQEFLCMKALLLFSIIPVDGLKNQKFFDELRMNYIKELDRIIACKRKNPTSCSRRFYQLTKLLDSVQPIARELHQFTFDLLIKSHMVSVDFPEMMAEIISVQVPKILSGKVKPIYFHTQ
Sequence of Glucocorticoid receptor (Homo sapiens) (P04150 whole entry, looked up): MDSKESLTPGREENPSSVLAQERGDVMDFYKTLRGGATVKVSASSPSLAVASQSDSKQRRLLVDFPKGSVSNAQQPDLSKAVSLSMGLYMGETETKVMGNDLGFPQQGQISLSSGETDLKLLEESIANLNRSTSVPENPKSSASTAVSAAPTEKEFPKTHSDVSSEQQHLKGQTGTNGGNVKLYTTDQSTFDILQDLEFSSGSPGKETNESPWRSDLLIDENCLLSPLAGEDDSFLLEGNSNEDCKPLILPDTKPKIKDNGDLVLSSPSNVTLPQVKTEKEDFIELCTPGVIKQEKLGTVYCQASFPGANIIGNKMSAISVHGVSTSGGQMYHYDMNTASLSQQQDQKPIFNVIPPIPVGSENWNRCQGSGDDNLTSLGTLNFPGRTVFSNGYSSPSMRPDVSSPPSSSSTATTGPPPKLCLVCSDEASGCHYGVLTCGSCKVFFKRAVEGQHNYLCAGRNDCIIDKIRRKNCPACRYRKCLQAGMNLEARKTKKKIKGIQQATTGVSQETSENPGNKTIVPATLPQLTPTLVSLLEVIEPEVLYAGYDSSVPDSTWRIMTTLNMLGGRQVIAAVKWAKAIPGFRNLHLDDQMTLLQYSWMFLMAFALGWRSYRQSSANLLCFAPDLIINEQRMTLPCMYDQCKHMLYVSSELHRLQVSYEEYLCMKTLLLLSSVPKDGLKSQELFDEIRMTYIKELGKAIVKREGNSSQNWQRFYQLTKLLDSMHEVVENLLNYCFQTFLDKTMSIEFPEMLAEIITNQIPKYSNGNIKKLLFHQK

On to `CCCCCCCCCCCCn1cc[n+](C)c1`, for which the compound was called inactive in assay [1], in [2], in assay [3], in [4], in [5] and in assay [6]. In addition, the compound was called inactive in assay [7], in assay [8] and in assay [9]. In [10], the Potency entry was “inactive”.

For `CCCCCCCCCCCCCCCCn1cc[n+](C)c1`, the outcome in [1], in assay [2], in assay [3], in assay [4], in [5] and in assay [6] was inactive. Besides, the outcome in [7], in [8] and in assay [9] was inactive. Further, the Potency result in assay [10] is “inactive”.

Regarding `N#CS`, the call in [1], in assay [2], in [3], in assay [4], in [5] and in [6] was inactive. The call in assay [7], in assay [8] and in [9] was inactive. The Potency entry in assay [10], in [11], in assay [12], in assay [13], in assay [14] and in assay [15] was “inactive” each time. Besides, in assay [16], the Potency entry was “inactive”.

For the compound `O=[N+]([O-])c1ccccc1O`, the compound was classed as inactive in assay [1], in assay [2], in [3], in [4], in [5] and in [6]. In addition, the compound was classed as inactive in assay [7], in assay [8] and in [9]. The Potency result in assay [10], in assay [11], in assay [12], in [13], in [14] and in [15] was “inactive” in each case. The Potency entry in assay [16] is “inactive”.

As for `Cc1cc(Cl)ccc1OCC(=O)O`, the call in assay [1], in assay [2], in [3], in [4], in [5] and in [6] was inactive. In addition, the outcome in assay [7], in assay [8], in assay [9], in [17], in [18] and in [19] was inactive. Besides, the Potency entry in assay [10], in assay [11], in assay [13], in assay [14], in assay [15] and in assay [16] was “inactive” each time. Also, the Potency entry in [20] was “inactive”.

As to `O=C(O)COc1ccc(Cl)cc1Cl`, the call in assay [1], in [2], in [3], in [4], in assay [5] and in assay [6] was inactive. Also, the outcome in assay [7], in assay [8] and in [9] was inactive. The Potency entry in assay [10], in [11], in [13], in assay [14], in assay [15] and in [16] was “inactive” each time.

In the case of `O=C(O)C(Cl)Cl`, the result in assay [1], in [2], in [3], in assay [4], in assay [5] and in assay [6] was inactive. Besides, the call in assay [7], in assay [8] and in assay [9] was inactive. In addition, the Potency result in assay [10], in assay [11], in assay [13], in assay [14], in assay [15] and in assay [16] was “inactive” throughout.

Turning to `CCC(=O)C(CC(C)N(C)C)(c1ccccc1)c1ccccc1` (stereo not drawn), the compound was called inactive in assay [1], in [2], in assay [3], in assay [4], in [5] and in [6]. Further, the compound was classed as inactive in [7], in assay [8], in assay [9], in assay [17], in [18] and in assay [19]. In addition, the Potency entry in assay [10], in assay [11], in assay [15], in assay [16] and in assay [20] was “inactive” throughout. For the same compound, the Potency was 48.8 µM (active) and 60.7 µM (active) and 46.6 µM (active) in assay [13]; 43.5 µM (active) and 41.5 µM (active) in assay [14].

In the case of `Cc1cc(Cl)ccc1N`, the outcome in assay [1], in assay [2], in assay [3], in assay [4], in [5] and in [6] was inactive. Moreover, the compound was classed as inactive in assay [7], in assay [8] and in [9]. Also, the Potency entry in assay [10], in [11], in [12], in [13], in assay [14] and in [15] was “inactive” throughout. The Potency entry in [16] is “inactive”.

As for `CC[N+]1(C)CCCC1`, the compound was classed as inactive in [1], in assay [2], in assay [3], in assay [4], in [5] and in assay [6]. For the same compound, the result in assay [7], in assay [8] and in assay [9] was inactive. Moreover, the Potency entry in [10], in [11], in [15] and in [16] was “inactive” in each case. The Potency result was “inactive and 971 nM (active)” in assay [12]; “inactive and 612 nM (active)” in [13]; “inactive and 771 nM (active)” in assay [14].

As to `O=C(O)c1nc(Cl)ccc1Cl`, the result in assay [1], in assay [2], in assay [3], in [4], in assay [5] and in assay [6] was inactive. Also, the result in [7], in assay [8] and in assay [9] was inactive. Further, the Potency entry in assay [10], in assay [11], in assay [13], in [14], in assay [15] and in assay [16] was “inactive” throughout.

`O=C(O)CCl`: the outcome in assay [1], in assay [2], in assay [3], in assay [4], in assay [5] and in assay [6] was inactive. The result in assay [7], in assay [8] and in assay [9] was inactive. The Potency result in assay [10], in assay [11], in assay [13], in assay [14], in assay [15] and in [16] was “inactive” throughout.

As for `CCCn1cc[n+](C)c1`, the compound was called inactive in assay [1], in assay [2], in [3], in [4], in assay [5] and in assay [6]. Besides, the compound was classed as inactive in assay [7], in assay [8] and in assay [9]. The Potency entry in [10], in assay [11], in assay [12], in [13], in [14] and in assay [15] was “inactive” each time. Moreover, the Potency entry in [16] was “inactive”.

For the compound `CCCC[n+]1cccc(C)c1`, the call in assay [1], in [2], in assay [3], in assay [4], in [5] and in assay [6] was inactive. The compound was classed as inactive in [7], in [8] and in [9]. Also, the Potency entry in assay [10], in assay [11], in [13], in assay [14], in assay [15] and in [16] was “inactive” throughout.

For `CC[N+](CC)(CC)CC`, the result in [1], in [2], in assay [3], in assay [4], in assay [5] and in [6] was inactive. Further, the result in assay [7], in assay [8] and in assay [9] was inactive. The Potency entry in assay [10], in [11], in assay [13], in [14], in assay [15] and in assay [16] was “inactive” in each case.
